Assay outcomes: PubChem BioAssay, The Scripps Research Institute Molecular Screening Center
Shown are actives, neighbours in structure and some others; about 4.8% of the full set was active somewhere.
hcDAF12 agonist: H. contortus DAF-12 activation, primary screen. hit rate 1.4% among 370,000. AID 652067. HEK293 hcDAF-12 lit1-tk-luc reporter, luminescence; 0% DMSO, 100% Δ7-dafachronic acid. activation, % at 6.8 µM;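 active = activation above the mean of all tested compounds plus 3 SD, cut at about 5.5% in these data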;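 note: 100% = response to 3 µM Δ7-dafachronic acid high control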
hgDAF-12 ag: hgDAF-12 agonism, primary luciferase screen; HEK293 GAL4-hgDAF12 UAS-luciferase reporter, agonist luminescence; normalized to butyrate control; activation, % at 6.8 µM; hit rate 1.8% among 370,000;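 active = activation above a cutoff set at the mean of all screened compounds plus 3 SD, cut at about 10% in these data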;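 note: 0% = DMSO wells and 100% = sodium butyrate wells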
SMARCA2 activ: SMARCA2 function activation, primary screen | MG213 cells, MMTV-luciferase reporter, dexamethasone, overnight | activation, % at 9.1 µM | hit rate 1% among 370,000; in the data active = activation above about 7.8%;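 note: 0% = vehicle wells and 100% = reference activator wells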
DAX1 inh-1: inhibits human nuclear receptor DAX1. hit rate 0.99% among 340,000. P51843. HEK293 Gal4-DAX1 luciferase reporter, luminescence. inhibition, % at 6.75 µM. AID 504766;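 active = inhibition above the mean over all tested compounds plus 3 SD, cut at about 4.2% in these data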;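 note: 0% = DAX1-transfected cells with DMSO and 100% = empty-vector control cells with DMSO; inhibition shows as a rise in luminescence from relieved DAX1 repression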
Target sequence (P51843 207-470 limits assumed): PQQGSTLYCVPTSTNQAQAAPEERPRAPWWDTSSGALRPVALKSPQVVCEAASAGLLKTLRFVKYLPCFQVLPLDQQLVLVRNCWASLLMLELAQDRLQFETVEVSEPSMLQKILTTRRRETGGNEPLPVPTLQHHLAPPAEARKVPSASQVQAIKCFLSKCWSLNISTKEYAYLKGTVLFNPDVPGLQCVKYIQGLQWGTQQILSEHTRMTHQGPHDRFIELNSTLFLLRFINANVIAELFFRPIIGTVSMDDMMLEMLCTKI
ssDAF12 agonist: activators of S. stercoralis DAF-12 nuclear receptor; hit rate 1% among 370,000; AID 652126; activation, % at 6.8 µM; HEK293 ssDAF-12/GRIP1 lit1-tk-luc reporter, luminescence; % of 3 µM dafachronic acid response;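 active = activation above the mean over all tested compounds plus 3 SD, cut at about 0.9% in these data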;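 note: 0% = DMSO-only wells and 100% = 3 µM delta7-dafachronic acid wells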
DAX1 inh-2: inhibitors of DAX1 repression of SF-1 activated StAR promoter; HEK293T StAR-luciferase reporter, SF-1/DAX-1 repression relief; inhibition, % at 6.8 µM; hit rate 1.1% among 370,000;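 active = inhibition above the mean over all tested compounds plus 3 SD, cut at about 3.6% in these data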;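 note: 0% = DAX-1 cells with DMSO and 100% = cells lacking DAX-1 with DMSO; higher inhibition means more luminescence from relief of DAX-1 repression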
An asterisk follows results filed as active; x = no result shown.

SMILES | hcDAF12 agonist | hgDAF-12 ag | SMARCA2 activ | DAX1 inh-1 | ssDAF12 agonist | DAX1 inh-2
NC(=O)COC(=O)c1cc(=O)[nH]c2ccccc12 | 0 | -1 | -2 | 2 | 1 | 0
Cc1ccc(NCc2ccc(O)c3ncccc23)cc1 | 0 | 1 | -2 | 0 | 0 | 0
CNC(=O)CCn1nc(-c2ccccc2)c2ccccc2c1=O | 0 | 1 | 1 | 0 | -1 | 0
Cc1ccc(-c2nc3ccc(C)cn3c2Cc2cccc(Cl)c2)cc1 | 1 | 9 | 8 | x | -1 | 3.8*
CCOc1ccc2nc(SCc3ccccc3C#N)sc2c1 | 1 | 11* | 7 | 3 | -1 | 1
O=C(CSc1nnc2c3ccccc3c3ccccc3c2n1)Nc1ccccc1F | 5.8* | 0 | 0 | 0 | -1 | 0
Cn1c2ccccc2c2cc(C(=O)N3CCN(CCO)CC3)sc21 | 3 | 1 | -1 | 5.4* | 1 | 0
C/C(=N\Nc1nncc2ccccc12)c1ccc(C(C)(C)C)cc1 | x | x | x | 4.9* | x | x
COCC(=O)Nc1nc2n(n1)C(c1ccc(OC)cc1)CC(c1ccc(OC)cc1)N2 (configuration not stated) | -1 | 0 | -1 | -1 | -2 | 0
c1ccc(CNc2cncnc2)cc1 | 1 | -2 | -2 | 0 | 1.1* | 0
CSc1ccc(-c2nnn(Cc3ccccn3)n2)cc1 | 0 | 12* | 7 | 1 | 0 | 2
OCCNc1nc(Nc2ccc(O)cc2)nc2ccccc12 | 0 | 1 | -3 | 5.8* | -1 | 1
CCCCOC(=O)CSC1=C(C#N)C(c2cccnc2)C(C(=O)OCC)=C(c2ccccc2)N1 (configuration not stated) | 0 | -2 | -3 | -1 | -2 | -1
CN(C)/C=N/N(C)c1ncccc1[N+](=O)[O-] | 0 | -1 | 0 | -1 | -1 | 0
O=C1OCC(CO)(CO)N=C1NNc1ccccc1[N+](=O)[O-] | 3 | 3 | 3 | 5.2* | -1 | 0
O=C(Nc1ccc([N+](=O)[O-])cc1)N1CCCCC1 | -1 | -1 | -2 | 2 | -1 | 0
O=C(NCC(c1ccco1)N1CCCCC1)c1cc2c(s1)CCCC2 (configuration not stated) | -1 | 1 | -3 | -1 | 0 | 4.2*
COc1cc(/C=N/N(c2ccccc2)c2ccccc2)ccc1O | 0 | 1 | -1 | 1 | 0 | 0
CCCCn1c(NC(=O)c2ccccc2)nc2ccccc21 | 1 | 3 | 1 | 0 | -2 | -1
O=C1CC(c2ccc(S(=O)(=O)NCc3ccccc3)cc2)CN1 (configuration not stated) | 1 | 0 | -1 | 5.6* | -1 | 0
O=C(CSc1nc2scc(-c3ccccc3)c2c(=O)[nH]1)N1CCCCC1 | 0 | -2 | -2 | 5.6* | -1 | 1
NC(=O)c1ccccc1NC(=O)CN1CCOCC1 | -1 | 1 | -3 | 4.3* | -1 | 0
COc1ccc(Nc2n[nH]c(N)c2C(N)=O)cc1 | 0 | -2 | -3 | 14* | -2 | 1
NC(=O)c1ccc(N2CCN(S(=O)(=O)c3cccs3)CC2)c([N+](=O)[O-])c1 | -4 | -7 | -4 | -3 | -2 | -7
CC(C)[C@H](NC(=O)N1CC(=O)Nc2ccccc21)C(=O)N[C@@H](Cc1ccccc1)C(=O)O | 0 | 3 | 4 | 7.0* | -2 | 2
SMILES | hcDAF12 agonist | hgDAF-12 ag | SMARCA2 activ | DAX1 inh-1 | ssDAF12 agonist | DAX1 inh-2
O=C(c1cc2cc(Cl)ccc2[nH]1)N1CCN(C(=O)c2ccco2)CC1 | 5.9* | 1 | -2 | 0 | 0 | 1
O=C(C1CC(=O)N(C2CCCCC2)C1)N1CCc2ccccc21 (configuration not stated) | 6.2* | 0 | 1 | 0 | 1 | 0
Cc1c(-n2cc(C(=O)c3ccccc3O)cc(C#N)c2=O)c(=O)n(-c2ccccc2)n1C | -1 | -1 | 0 | 0 | -1 | 1
CCNC(=O)C1CCCN(C(=O)c2ccc3snnc3c2)CC1 (configuration not stated) | 0 | 0 | -2 | x | -1 | 1
CCC(C)CCN1C(Nc2ccccc2)=NC[C@@H]1CC(C)C (some centres not stated) | -1 | 2 | -1 | 4.8* | -1 | 0
CN(C)CCCN(C(=O)COc1ccc(Cl)cc1)c1nc2c(F)cccc2s1 | -1 | 1 | -5 | 1 | -1 | 0
CCN(CC)C(CNC(=O)CSc1nnnn1-c1ccc(C)c(C)c1)c1ccco1 (configuration not stated) | 0 | -1 | 2 | -1 | -1 | -2
O=[N+]([O-])c1ccc(/C=C/c2ccncc2)cc1 | -1 | 0 | 7.9* | 0 | -2 | 0
Cc1cccc(C)c1NC(=O)CN(C)C(=O)c1ccc(-c2cccc(C(F)(F)F)c2)o1 | -2 | -1 | -2 | -1 | -1 | 0
O=C(/C=C/c1cccc([N+](=O)[O-])c1)Nc1ccccn1 | 2 | 0 | 2 | 2 | -2 | 1
c1ccc(CSc2ccc(-c3ccccn3)nn2)cc1 | 5 | 12* | 0 | 1 | 0 | 3
COc1ccc(C(=O)N/N=C\c2ccoc2)cc1 | -1 | 5 | 2 | 0 | -1 | 0
COc1cccc(/C=C2\SC(=S)N(CC3CCCO3)C2=O)c1 (configuration not stated) | 0 | 13* | -1 | -1 | 0 | -1
NNC(=S)Nc1ccc(Cl)cc1 | 1 | 3 | -1 | -1 | 0 | 0
S=C(N/N=C/c1ccc(Br)cc1)N1CCCCC1 | 3 | 10 | 4 | 6.7* | 1.2* | 2
CCC(C)(C(=O)NC1CCCC1)N(C(C)=O)c1ccc(C)cc1 (configuration not stated) | -1 | -2 | 2 | 0 | -1 | 0
Cc1ccc(S(=O)(=O)N(C)c2ccc(C(=O)NCC(c3ccccc3)N3CCCC3)cc2)cc1 (configuration not stated) | -1 | 0 | 3 | 3 | -1 | 4.0*
CNS(=O)(=O)c1cccc(C(=O)OCC(=O)Nc2ccc(OC)cc2[N+](=O)[O-])c1 | -1 | -1 | -2 | 4.3* | -2 | -1
O=c1[nH]c2ccccc2nc1-c1c[nH]c2ccccc12 | 6.5* | 3 | 0 | 2 | 0 | 1
O=C(CSc1cccc[n+]1[O-])Nc1cc([N+](=O)[O-])ccc1Cl | -1 | 2 | 1 | 0 | -1 | 0
Cc1nc(CSc2nnc(C)s2)cs1 | -1 | 3 | -6 | 4.7* | -1 | 1
O=C(c1ccc(Cl)cc1)N1CCc2c([nH]c3ccccc23)C1C(F)(F)F (configuration not stated) | 0 | -1 | -5 | -1 | -1 | 0
CCn1cc2nc(SCC(=O)Nc3ccc(OC)c(OC)c3)n(Cc3ccc(OC)cc3)c(=O)c2n1 | -1 | -1 | 1 | 0 | -1 | 0
